Laboratory results as given in PubChem BioAssay (NCATS).
Activity calls are given as the source filed them. Where a call stands in place of a potency, no number is given. Calls follow the shape of the dose curve; as a rule, active = well fitted activation curve with a large enough effect; inconclusive = small, poorly fitted or top-dose-only effect; inactive = no such curve, though single readings can be large or run the other way.

Biological target: Pyruvate kinase (Leishmania mexicana) (UniProt Q27686)
Assay: qHTS Validation Assay for Activators of Leishmania Mexicana Pyruvate Kinase (AID 959)
Details: purified L. mexicana pyruvate kinase, enzyme activity; series mostly up to 57.5 µM
In short: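 Eight-point qHTS titrations; enzyme 0.2 nM LmPYK (E451W mutant); substrates 0.5 mM PEP, 0.1 mM ADP; 7 mM MgCl2; 1 h room temperature; PKLight luminescence normalized to neutral control.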

Sequence of Pyruvate kinase (Leishmania mexicana) (Q27686 2-499 E452W): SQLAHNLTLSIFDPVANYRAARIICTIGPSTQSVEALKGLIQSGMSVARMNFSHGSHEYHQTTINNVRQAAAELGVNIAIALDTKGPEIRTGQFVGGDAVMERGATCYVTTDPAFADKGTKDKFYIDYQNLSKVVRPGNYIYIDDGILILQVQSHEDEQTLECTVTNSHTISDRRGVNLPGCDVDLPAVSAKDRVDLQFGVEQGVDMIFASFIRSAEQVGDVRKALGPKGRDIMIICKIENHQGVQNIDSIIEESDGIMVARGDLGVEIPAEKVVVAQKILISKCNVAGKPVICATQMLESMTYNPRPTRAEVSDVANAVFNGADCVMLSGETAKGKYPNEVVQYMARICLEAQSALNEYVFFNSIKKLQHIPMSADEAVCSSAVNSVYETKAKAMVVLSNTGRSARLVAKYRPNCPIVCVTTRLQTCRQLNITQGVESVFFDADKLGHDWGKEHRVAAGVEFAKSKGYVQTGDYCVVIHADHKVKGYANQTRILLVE

SMILES	Potency
O=C(O)c1cc[c]([Hg][Cl])cc1	inactive
O=c1c2ccccc2[se]n1-c1ccccc1	inactive
CN(N=O)c1cc(O)ccc1O	3.16 µM (active)
